# Data: PubChem BioAssay AID1463 (National Center for Advancing Translational Sciences (NCATS), 2008)
# The whole screen tested about 280,000 compounds, of which about 2,600 (0.93%) were called active. Roughly 8% stayed inconclusive and do not appear here. The call rests on the fitted dose curve; in most records, active means well fitted curve in the direction sought with a large enough effect; inconclusive means small, poorly fitted or top-dose-only effect; inactive means flat fitted curve, though single readings scatter. The entries come from a sample that favours actives as a whole.
# Experiment: Counterscreen qHTS for Inhibitors of Tau Fibril Formation, Fluorescence Polarization; further: nearly all actives have a fitted effect of over 55% in size
# Settings: tau K18 P301L (four-repeat tau fragment) Alexa594 fluorescence, heparin fibrillization; series mostly up to 57.7 µM; activity change, negative = decrease: at the top concentration
# Excerpt: NIH Molecular Libraries Probe Production Network [MLPCN]
# NIH Chemical Genomics Center [NCGC]
# Assay Provider: Carlo Ballatore, University of Pennsylvania
# The microtubule-associated protein tau is an abundant protein in the axons of neurons that stabilizes microtubules. With its ability to modulate microtubule dynamics, tau contributes directly or indirectly, to key structural and regulatory cellular functions. Particularly important is the influence tau exerts on axonal transport, which allows signaling molecules, trophic factors and other essential cellular constituents to travel along the axons. Under pathological conditions, tau becomes sequestered into insoluble aggregates called neurofibrillary tangles. This phenomenon is believed to have pathological consequences by promoting axonal transport deficits that ultimately lead to synaptic dysfunction and neuronal loss. To identify inhibitors of tau aggregation, a heparin-induced tau fibril formation assay was used that employed a recombinantly expressed fragment of tau, K18 (Q242-E372), bearing a P301L mutation (Gustke et al. 1994; Hong et al. 1998). […] Total fluorescence (555 nm excitation and 632 nm emission) was measured to identify fluorescent or absorbent compounds at this wavelength. Such compounds may be artifacts that interfere with the Alexa 594 Tau fluorescence polarization assay.
# Gustke, N., B. Trinczek, et al. (1994). "Domains of tau protein and interactions with microtubules." Biochemistry 33(32): 9511-22.
# Hong, M., V. Zhukareva, et al. (1998).
# Li, W. and V. M. Lee (2006). "Characterization of two VQIXXK motifs for tau fibrillization in vitro." Biochemistry 45(51): 15692-701.
# von Bergen, M., S. Barghorn, et al. (2001). "Mutations of tau protein in frontotemporal dementia promote aggregation of paired helical filaments by enhancing local beta-structure." J Biol Chem 276(51): 48165-74.
# NCGC Assay Protocol Summary:
# For screening, 2 uL/well human K18 P301L (15 uM unlabeled and 0.24 uM Alexa 594-labeled tau final concentrations) in reagent buffer (100 mM sodium acetate pH 7) was dispensed into black solid 1536-well plates (Grenier) using a solenoid-based dispenser. Following transfer of 23 nL compound or DMSO vehicle by a pin tool, 2 uL/well heparin (20 uM final concentration) in reagent buffer was added and the plate centrifuged 15 s at 1000 RPM. Plates were incubated 6 hr at 37 C and then 1 uL/well ThT (30 uM final concentration) was added. After a 1 hr ambient incubation, the plates were read by an Envision (Perkin Elmer) to monitor Alexa 594 FP (555 nm excitation and 632 nm emission).
# Keywords: NIH Roadmap, MLPCN, MLI, MLSMR, NCGC, qHTS, tau, tauopathies, Alzheimer's disease, fibril, neurodegeneration, aggregation
# On the % scale 0 is the no-effect control and ±100 the full control effect; potency means the concentration at half of the fitted maximal effect; tags describe the fitted curve by direction and shape or compound fluorescence and quenching.
Compound,"activity change, negative = decrease",Potency
Cc1ccc(Nc2c3c(nc4ccccc24)CCC3)cc1,-9.23% (inactive),
c1ccc(Nc2n[nH]nc2-c2ccccc2)cc1,-12.4% (inactive),
CCOc1ccc(CCNC(=O)c2ccc3c(c2)sc2nc(-c4ccc(F)cc4)cn23)cc1OCC,-23.8% (inactive),
CCc1ccc(NC(=O)N2CCN(C(=O)c3nsc4ccccc34)CC2)cc1,-9.11% (inactive),
COc1ccc2c(C)c(CCC(=O)NCc3ccc(OC)c(OC)c3)c(=O)oc2c1,-23.7% (inactive),
O=C1c2ccccc2C(=O)N1CCCc1nc(-c2ccccc2)no1,-12.6% (inactive),
CSc1nc(-c2ccccc2)nc(C(Cl)Cl)n1,-7.66% (inactive),
COc1ccc2nc(Nc3nc(-c4cc5ccccc5oc4=O)cs3)sc2c1,-9.89% (inactive),
Cc1cc2c(cc1C)C(c1cccc(OC(C)C)c1)CC(=O)N2 (stereo not drawn),-7.01% (inactive),
COc1ccc(OC)c(CNC(=O)CN2C(=O)CCn3nc(-c4cn(C)c5ccccc45)cc32)c1,-14.3% (inactive),
CCC(=O)c1ccc(OCC(=O)Nc2ccc3nc(C)sc3c2)cc1,-5.88% (inactive),
COc1ccc2nc(NC(=O)[C@@H]3CCCN3C(=O)c3cccs3)sc2c1,-1.01% (inactive),
Cc1ccc2nc(-c3cccnc3)c(NC3CCCC3)n2c1,-14.6% (inactive),
CCC(=O)Nc1cccc(C(=O)OCc2cc(=O)n3nc(CC)sc3n2)c1,1.65% (inactive),
COc1cc(/C=N/NC(=O)CCc2n[nH]c(=O)[nH]c2=O)ccc1O,4.76% (inactive),
NC(=S)N/N=C/c1ccc([N+](=O)[O-])cc1,-0.488% (inactive),
Oc1cc2c(cc1O)CN(C(=S)NCCc1ccc(Cl)cc1)CCC2,,10 µM [quencher] (active)
Oc1ccc2ccccc2c1N=Nc1nccs1,,12.6 µM [quencher] (active)
O=C(CC1SC(=Nc2ccccc2)N(Cc2ccccn2)C1=O)Nc1cccc(Cl)c1 (stereo not drawn),,10 µM [quencher] (active)
Cc1[nH]c2ccccc2c1CCN(Cc1cccs1)C(=S)NC(C)(C)C,-17.2% (inactive),
CCCNC(=O)C1CCC(Cn2c(=O)c3sccc3n(Cc3ccccc3F)c2=O)CC1 (stereo not drawn),9.61% (inactive),
COc1ccc(Cl)cc1N(C)C(=O)c1cc2c(=O)oc3ccc(C)cc3c2s1,-17% (inactive),
O=C(Cn1cc(SCc2cccc(Cl)c2)c2ccccc21)N1CCCCC1,-24.4% (inactive),
Oc1ccc(-c2nc3ccc(Cl)cn3c2Nc2ccc3c(c2)OCO3)cc1,-29.6% (inactive),
COc1ccc2nc(Nc3nc4cc5c(cc4s3)OCCO5)sc2c1,,7.08 µM [quencher] (active)

Compound,"activity change, negative = decrease",Potency
C/C(=N\Nc1cccc(C(=O)O)c1)c1ccc2c(c1)Nc1ccccc1S2,,11.2 µM [quencher] (active)
CCOc1ccccc1C(=O)NCC(c1ccc(N(C)C)cc1)N1CCCC1 (stereo not drawn),4.45% (inactive),
COc1ccc(OC)c(-c2nc(C(N)=O)c3c(n2)n(-c2ccc4c(c2)OCO4)c(=O)n3C)c1,-6.91% (inactive),
COc1ccc(CCNC(=O)c2nn(C)c3c2CSc2ccccc2-3)cc1OC,,10 µM [quencher] (active)
Cn1ccc(NC(=O)Nc2ccc(Cl)cc2)n1,-10.6% (inactive),
c1cnc(Nc2nc(-c3ccc4ccccc4c3)cs2)nc1,-6.05% (inactive),
COc1ccc(C(=O)Nc2ccc3nc(N4CCCCC4)cc(C)c3c2)cc1OC,,10 µM [quencher] (active)
COc1ccc(NC(=O)COCc2cc(-c3ccco3)on2)cc1,-5.46% (inactive),
COc1ccc(-c2nnc(SCC(=O)Nc3ccc(C(C)C)cc3)nc2-c2ccc(OC)c(OC)c2)cc1OC,-20.8% (inactive),
O=C(CN1C(=O)COc2ccc(S(=O)(=O)N3CCOCC3)cc21)N1CCN(c2cccc(Cl)c2)CC1,-9.08% (inactive),
CC(=O)Nc1ccc(Nc2c3ccccc3nc3ccccc23)cc1,-25.2% (inactive),
O=C(Cc1ccccc1)NCc1ccc(F)cc1,-0.209% (inactive),
COc1ccc(CNC(=O)c2cc3cccc(OC)c3oc2=O)cc1,-14.3% (inactive),
O=C(Nc1ccc2nccnc2c1)c1ccco1,1.38% (inactive),
COc1cccc(C(=O)Nc2ccc3nc4n(c(=O)c3c2)CCCCC4)c1,-19.2% (inactive),
COc1ccc(-c2cc(-c3ccc(N)cc3)nc(N)c2C#N)cc1OC,,28.2 µM [quencher] (active)
COc1ccc(CCNS(=O)(=O)c2cc(-c3cc(C)no3)ccc2C)cc1OC,-9.75% (inactive),
Cc1c(C(=O)Nc2ccccc2)sc2nc3n(c(=O)c12)CCCCC3,-18.3% (inactive),
Cc1cccc(NC(=S)NCCN(C2CCCCC2)C2CCCC2)c1,-10.1% (inactive),
CCCNC(=O)CCn1nc(-c2ccccc2)c2ccccc2c1=O,-6.14% (inactive),
COc1ccc(Cl)cc1NC(=O)CCN1CCOCC1,15.5% (inactive),
Cc1ccc(Cl)cc1NC(=O)CCS(=O)(=O)c1ccc(Br)s1,-2.67% (inactive),
CSc1ccccc1-c1nnc(NC(=O)c2ccc3c(c2)OCCO3)o1,-1.25% (inactive),
COc1ccc(C2CC(=O)Nc3cc(C)c(C)cc32)c(OC)c1OC (stereo not drawn),-17.8% (inactive),
CCOC(=O)c1ccc(NC(=O)CCS(=O)(=O)c2ccc(C)cc2)cc1,-9.69% (inactive),

Compound,"activity change, negative = decrease",Potency
O=c1c(-c2ccccc2)coc2cc(O)ccc12,-0.968% (inactive),
COCCNC(=O)Nc1ccc2nc(-c3ccco3)c(-c3ccco3)nc2c1,,8.91 µM [quencher] (active)
CCOc1cccc(CNC(=O)c2ccc(N3CCCC3)c(NC(=O)Nc3ccccc3CC)c2)c1,6.88% (inactive),
Oc1ccc2ccccc2c1C=Nc1ccccc1,-20.7% (inactive),
COc1ccc2nc(Nc3nc4ccc(NC(C)=O)cc4s3)sc2c1,,12.6 µM [quencher] (active)
Cc1ccc(S(=O)(=O)Nc2nc3ccccc3s2)cc1[N+](=O)[O-],-10.2% (inactive),
COc1ccccc1Cc1nc2ccccc2nc1SCC(=O)N1CCCc2ccccc21,-9.37% (inactive),
Oc1ccc(/C=N/N(Cc2ccccc2)c2ccccc2)cc1,,15.8 µM [quencher] (active)
COc1ncnc2sc3c(c12)CCCC3,6.33% (inactive),
CCOc1ccc(-c2n[nH]c(C)c2-c2ccccn2)c(O)c1,-5.41% (inactive),
O=C(Nc1ccncc1)c1cc2ccccc2o1,-8.25% (inactive),
CCC(=O)N1CCc2cc(CNS(=O)(=O)c3ccc(Br)s3)ccc21,-5.99% (inactive),
Cc1nc2ccn(Cc3cccs3)c(=O)c2cc1C(=O)NCc1ccc(Cl)cc1,-12.3% (inactive),
COc1ccc(-n2nc(C(=O)NCCc3ccc(Cl)cc3)c3c4ccccc4n(C)c3c2=O)cc1Cl,-6.96% (inactive),
CCOC(=O)c1c(NC(=O)C(C)Sc2c[nH]c3ccccc23)sc2c1CCC2 (stereo not drawn),,7.94 µM [quencher] (active)
COc1cccc(C(=O)N(Cc2cccc(Cl)c2)Cc2ccco2)c1,-8.6% (inactive),
COc1ccc2c(c1OC)C(=O)c1ccccc1C2=O,-4.24% (inactive),
O=[N+]([O-])c1cc(S(=O)(=O)Nc2cccc(Cl)c2)ccc1N=Nc1c(O)[nH]c2ccccc12,,14.1 µM [quencher] (active)
CC(C)(C)c1ccc(C(=O)NCCC(=O)NCc2ccco2)cc1,,14.1 µM [quencher] (active)
O=C(N/N=C/c1c[nH]c2ccccc12)c1cc2ccccc2o1,-67.2% (inactive),
Cc1ccc2nc(-c3ccc(O)cc3)c(Nc3ccc4c(c3)OCO4)n2c1,,17.8 µM [quencher] (active)
CCOc1ccc2nc(NC(=O)CSc3nc4c(c(=O)n(C)c(=O)n4C)n3CC)sc2c1,0.975% (inactive),
COc1ccc(S(=O)(=O)c2cn(C)c3cc(N4CCCCC4)c(F)cc3c2=O)cc1,-3.74% (inactive),
COc1ccc(-c2nc3scc(CCNS(=O)(=O)c4cc(F)ccc4OC)n3n2)cc1OC,-16.3% (inactive),
COc1ccc2[nH]cc(/C=C(/C#N)S(=O)(=O)c3ccccc3)c2c1,,25.1 µM [quencher] (active)

Compound,"activity change, negative = decrease",Potency
Fc1ccc(-c2nn(-c3ccccc3Cl)c3c2cnc2ccccc23)cc1,-24.1% (inactive),
CSc1ccc(CCNC(=O)c2cc(C)nc3c2c(C)nn3-c2cccc(F)c2)cc1,-10.8% (inactive),
O=[N+]([O-])c1ccc(N2CCN(c3ccc(O)cc3)CC2)c(Cl)c1,,14.1 µM [quencher] (active)
O=C(CSCc1cnn(-c2ccccc2)c1-n1cccc1)NCc1ccc(Cl)cc1,14.4% (inactive),
O=C1CCN(C(=S)NCCc2ccccc2)CC1,2.95% (inactive),
O=C(Nc1nncs1)c1ccccc1NS(=O)(=O)c1cccs1,-4.18% (inactive),
COc1ccc(Cl)cc1NC(=O)c1oc(C)nc1C,-2.19% (inactive),
COc1ccc(CCNC(=O)c2ccc3c(c2)nc(C)n3-c2ccc(Br)cc2)cc1OC,-4.98% (inactive),
CNC(=O)c1ccc(NC(=O)c2cccc(C(F)(F)F)c2)cc1,6.68% (inactive),
Fc1cc(F)c2nc(Nc3nc4c(F)cccc4s3)sc2c1,2.02% (inactive),
Cc1nn(C)cc1/C=N/NC(=O)c1sc2ccccc2c1Cl,-17.1% (inactive),
CCN(C(=O)CSc1nnc(C)n2c1cc1occc12)c1ccccc1,-11.2% (inactive),
COc1cc(/C=N\Nc2nc(-c3cccs3)c(NC(C)=O)s2)ccc1O,,17.8 µM [quencher] (active)
Cc1cc(OCC(=O)NCC2(N(C)C)CCCCC2)cc(C)c1Cl,-4.83% (inactive),
CCc1cnc2c(c1SCC(=O)c1ccccc1)c(=O)n(C)c(=O)n2C,-7.49% (inactive),
Cc1cc(N/N=C/c2ccccc2F)c2ccccc2n1,-9.11% (inactive),
COC(=O)c1sccc1S(=O)(=O)N(CC(=O)Nc1ccc(C)c(F)c1)c1ccc(C)c(C)c1,-26.5% (inactive),
COc1ccc(CCNC(=O)c2ccc3c(c2)sc2nc(-c4ccc(C)cc4)cn23)cc1OC,12.4% (inactive),
COc1ccc(CNc2nc(-c3ccc(Cl)cc3)nn2C(=O)c2ccccc2)cc1,-27.4% (inactive),
Fc1ccc2[nH]c3c(N4CCN(Cc5ccc6c(c5)OCO6)CC4)ncnc3c2c1,,25.1 µM [quencher] (active)
Fc1ccc(CSc2nc(NCc3ccccc3)c3ccccc3n2)cc1,-11.1% (inactive),
CC1=Nc2cc(C(=O)NCc3ccc(C)cc3)ccc2Sc2ccc(Cl)cc21,-15.9% (inactive),
CCS(=O)(=O)N1CCc2cc(C(=O)N3CCN(c4ccccc4OC)CC3)ccc21,-8.44% (inactive),
